# Reference: PubChem BioAssay (Tox21)
# Records with an inconclusive call do not appear. A call without a number means that no potency is given here. Active and inactive are the calls of the source. The call rests on the fitted dose curve; in most records, active means well fitted inhibition curve with a large enough effect in the repeat runs; inconclusive means weak or mixed curves; inactive means no such curve, though single readings can be large or run the other way.
# Molecular target: Estrogen receptor (Homo sapiens) (UniProt P03372)
# Assay: qHTS assay to identify small molecule antagonists of the estrogen receptor alpha (ER-alpha) signaling pathway using the BG1 cell line in the presence of 0.1 nM 17-beta-estradiol (AID 1259244); further: nearly all actives have a fitted effect of over 50% in size
# Settings: VM7Luc4E2 (BG1) ERE-luciferase, antagonist mode, 0.1 nM E2, 22 h; series mostly up to 92.4 µM
# Source text: National Center for Advancing Translational Sciences [NCATS]
# NIH Chemical Genomics Center [NCGC]
# U.S. Environmental Protection Agency [EPA]
# National Institutes of Environmental Health Sciences [NIEHS]
# National Toxicology Program [NTP]
# U.S. Food and Drug Administration [FDA]
# Estrogen receptor (ER), a member of the nuclear hormone receptor plays an important role in development, metabolic homeostasis and reproduction. Two subtypes of ER, ER-alpha and ER-beta, have similar expression patterns with some uniqueness in both types. Endocrine disrupting chemicals (EDCs) and their interactions with steroid hormone receptors like ER causes disruption of normal endocrine function. Therefore, it is important to understand the effect of environmental chemicals in ER signaling pathway. For identifying ER antagonists, VM7Luc4E2 cell line was used to screen against Tox21 compound libraries.
# VM7Luc4E2 cell line (provided by Denison MS, University of California) endogenously express full-length ER-alpha and is stably transfected with a plasmid containing four estrogen responsive elements (ERE) upstream of a luciferase reporter gene. The current screening for identification of ER-alpha inhibitors against Tox21 compound libraries used lower concentration (0.1 nM) of 17beta-Estradiol as a stimulator.
# Tox21 Assay Protocol Summary:
# VM7Luc4E2 cells were cultured in phenol red free assay medium containing 10% charcoal stripped FBS for 5 days prior to the assay. The cells were dispensed at 4,000 cells/well in 4 uL of assay medium into white wall/solid-bottom 1536-well plates (Corning Life Sciences, Corning, NY) using a Multidrop Combi (ThermoFisher Scientific, Waltham, MA) dispenser. After the assay plates were incubated at 37C and 5% CO2 for 24 hr, 23 nL of compounds dissolved in DMSO, positive controls or DMSO only was transferred to the assay plates by a Pintool station (Kalypsys, San Diego, CA). The transfer of compounds was followed by the addition of 1 uL of 0.1 nM (final concentration) agonist (17beta-Estradiol)/assay medium using a Flying Reagent Dispenser (FRD, Aurora Discovery, San Diego, CA). The plates were incubated at 37C and 5% CO2 for 22 hr. For luciferase reporter gene assay, 4 uL of ONE-Glo reagent (Promega Corporation, Madison, WI) was added to each well using the FRD and after 30 min incubation at room temperature luminescence intensity was measured using ViewLux plate reader (PerkinElmer, Shelton, CT).
# Potency means the concentration at half of the fitted maximal effect.
# Chain of Estrogen receptor (Homo sapiens) (P03372 whole entry, looked up): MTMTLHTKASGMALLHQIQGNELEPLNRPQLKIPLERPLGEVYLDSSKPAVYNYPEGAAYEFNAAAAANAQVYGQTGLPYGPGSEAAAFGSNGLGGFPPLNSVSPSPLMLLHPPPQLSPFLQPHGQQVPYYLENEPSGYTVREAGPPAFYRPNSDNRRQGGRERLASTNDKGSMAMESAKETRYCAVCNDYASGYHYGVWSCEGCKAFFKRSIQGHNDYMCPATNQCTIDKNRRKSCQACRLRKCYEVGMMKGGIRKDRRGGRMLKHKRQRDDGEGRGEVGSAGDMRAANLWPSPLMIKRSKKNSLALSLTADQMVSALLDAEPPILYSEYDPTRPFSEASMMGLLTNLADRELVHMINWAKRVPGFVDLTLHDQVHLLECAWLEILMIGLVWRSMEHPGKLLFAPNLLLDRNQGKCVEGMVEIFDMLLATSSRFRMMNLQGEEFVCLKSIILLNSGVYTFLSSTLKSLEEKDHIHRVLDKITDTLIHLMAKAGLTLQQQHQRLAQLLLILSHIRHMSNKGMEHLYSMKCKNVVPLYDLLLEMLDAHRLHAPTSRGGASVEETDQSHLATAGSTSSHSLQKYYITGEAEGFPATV
row,Compound,Potency
1,ClP(Cl)(Cl)(Cl)Cl,inactive
2,CCCCC(O)(Cn1cncn1)c1ccc(Cl)cc1Cl (stereo not given),61.1 µM (active)
3,Brc1ccc(Oc2ccccc2)cc1,inactive
4,C=CC[C@]1(O)CC[C@H]2[C@@H]3CCC4=CC(=O)CCC4=C3C=C[C@@]21C,13.3 µM (active)
5,CCOP(=O)(OCC)SCCSCC,inactive
6,CCBr,inactive
7,CC(Cl)C(C)Cl (stereo not given),inactive
8,O=C=Nc1ccc(Cl)cc1,inactive
9,COCCOCCO,inactive
10,CCO[C@H]1O[C@@H]2OC3(C)CC[C@H]4[C@H](C)CC[C@@H]([C@H]1C)[C@@]24OO3,inactive
11,Clc1cccc(SC2CCNCC2)n1,inactive
12,N#CCC#N,inactive
13,C=CCOC(C)=O,inactive
14,CN(C)c1ccc(N(C)C)cc1,30.7 µM (active)
15,NC(=O)C(Cl)(Cl)Cl,inactive
16,N#CCc1ccccc1,inactive
17,Cc1ccc(N)cc1C,inactive
18,CCOP(=O)(OCC)O/C(=C/Cl)c1ccc(Cl)cc1Cl,54.5 µM (active)
19,Cn1sc(Cl)cc1=O,inactive
20,O=C(O)COc1ccc(Cl)cc1,inactive

row,Compound,Potency
1,CCC(Cl)CCl (stereo not given),inactive
2,Nc1ccc(N=Nc2ccc(-c3ccc(N=Nc4c(S(=O)(=O)O)cc5cc(S(=O)(=O)O)c(N=Nc6ccccc6)c(O)c5c4N)cc3)cc2)c(N)c1,inactive
3,COP(=S)(Oc1cc(Cl)c(Br)cc1Cl)c1ccccc1 (stereo not given),inactive
4,CCOP(=S)(Oc1ccc([N+](=O)[O-])cc1)c1ccccc1 (stereo not given),inactive
5,Clc1cc(Cl)c(Cl)c(Cl)c1,inactive
6,CCCN(CC1CC1)c1c([N+](=O)[O-])cc(C(F)(F)F)cc1[N+](=O)[O-],inactive
7,Nc1nc(=S)[nH][nH]1,inactive
8,O=[N+]([O-])c1ccc(F)c([N+](=O)[O-])c1,27.6 µM (active)
9,Sc1ccccc1Cl,inactive
10,CCCC(=O)Cl,inactive
11,CC1Sc2c(C(=O)O)c(=O)c3cc(F)c(N4CCNCC4)cc3n21 (stereo not given),inactive
12,Cl/C=C\C[N+]12CN3CN(CN(C3)C1)C2,inactive
13,COc1nn(CSP(=S)(OC)OC)c(=O)s1,inactive
14,Clc1cc(C(Cl)(Cl)Cl)cnc1Cl,inactive
15,CO/C=C(/C(=O)OC)c1ccccc1COc1cccc(C(F)(F)F)n1,2.17 µM (active)
16,C=CC(=O)OCC(C)C,inactive
17,N#Cc1ccc(Cl)cc1,inactive
18,O=NN1CCCCCC1,inactive
19,COC(=O)C(Cl)C(=O)OC,inactive
20,Cl/C=C\Cl,inactive
